Results taken from PubChem BioAssay (EPA / NIEHS).
Records with an inconclusive call do not appear. Calls of active or inactive are those of the source. How the source made its calls, unless noted: active means hit-call score of the fitted dose curve at least 0.9, where 1 is the maximum; inactive means score below 0.9.

What was measured:
[1] = molecular target: Nuclear respiratory factor 1 (Homo sapiens) (UniProt Q16656); test: ATG_NRF1_CIS: Attagene CIS-FACTORIAL HepG2 Assay for human Nuclear Respiratory Factor 1 (NRF1) Orphan Gene (AID 2282987); conditions: HepG2 NRF1 cis-element reporter, Attagene multiplex; actives raise or lower the signal
How it was run: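 HepG2 cells transiently transfected with multiple reporter transcription units under cis-regulatory promoter control, so endogenous transcription-factor activity is read. After 24 h compound exposure, reporter mRNA quantified by RT-PCR, fluorescent labelling, HpaI digestion and capillary electrophoresis; bidirectional fitting versus DMSO.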

[2] = ATG_NFI_CIS: Attagene CIS-FACTORIAL HepG2 Assay for human Nuclear Factor I (NFI) (AID 2282989); conditions: HepG2 cis-regulatory reporter, NFI response element transcription; actives raise or lower the signal
How it was run: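 HepG2 cells transiently transfected with cis-element-driven multiplexed reporter transcription units, dosed for 24 h. Reporter mRNA quantified by RT-PCR, fluorescent labelling, HpaI digestion and capillary electrophoresis; bidirectional fit versus DMSO baseline.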

[3] = molecular target: Myc proto-oncogene protein (Homo sapiens) (UniProt P01106); test: ATG_Myc_CIS: Attagene CIS-FACTORIAL HepG2 Assay for human Myelocytomatosis (Myc) Proto-Oncogene Transcription Factor (AID 2282990); conditions: HepG2, Attagene cis-reporter transcription factor activity; actives raise or lower the signal
How it was run: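 Fluorescence intensity of reporter-specific cDNA fragments, separated by capillary electrophoresis, gives the signal. Transfected HepG2 cells carrying cis-promoter reporter constructs are incubated with compound for 24 h; DMSO serves as baseline.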

[4] = ATG_NF_kB_CIS: Attagene CIS-FACTORIAL HepG2 Assay for human Nuclear Factor Kappa B (NF-kB) (AID 2282991); conditions: HepG2 Attagene cis-factorial NF-kB reporter mRNA; actives raise or lower the signal
How it was run: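 HepG2 cells transiently transfected with multiplexed cis-element reporter units measuring endogenous transcription factor activity; reporter mRNA read 24 h after dosing by RT-PCR, fluorescent labelling, HpaI digestion and capillary electrophoresis. Bidirectional fit against DMSO baseline.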

[5] = ATG_NRF2_ARE_CIS: Attagene CIS-FACTORIAL HepG2 Assay for human Nuclear Factor Erythroid 2 Related Factor 2 (NFR2) response to Antioxidant Response Elements (ARE) (AID 2282992); conditions: HepG2 Attagene ARE/NRF2 reporter, transcription factor activity; actives raise or lower the signal;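 on AC50: reporter mRNA level measured by RT-PCR and capillary electrophoresis fluorescence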
How it was run: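 Cis-factorial assay: transfected HepG2 reporter library, 24 h dosing, mRNA readout via RT-PCR/CE; DMSO-referenced bidirectional analysis.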

[6] = ATG_Oct_MLP_CIS: Attagene CIS-FACTORIAL HepG2 Assay for human Octamer-Binding Transcription Factor (Oct) (AID 2282993); conditions: HepG2 Attagene cis-factorial Oct reporter, mRNA; actives raise or lower the signal
How it was run: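 HepG2 cells transiently transfected with cis-promoter-driven multiplexed reporter transcription units, dosed for 24 h. Reporter mRNA quantified by RT-PCR, fluorescent labelling, HpaI digestion and capillary electrophoresis; bidirectional fits versus DMSO baseline.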

[7] = molecular target: Cellular tumor antigen p53 (Homo sapiens) (UniProt P04637); test: ATG_p53_CIS: Attagene CIS-FACTORIAL HepG2 Assay for human p53 Transcription Factor (AID 2282994); conditions: HepG2 p53 cis-element reporter, Attagene mRNA; actives raise or lower the signal
How it was run: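 Using HepG2 hepatoma cells carrying cis-acting multiplexed reporters, mRNA induction is detected after a 24 h exposure. Gain- and loss-of-signal responses are fitted relative to DMSO-treated cells.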

[8] = molecular target: human Peroxisome Proliferator-activated Receptor alpha (PPARa), PPARA (gene 5465) (UniProt Q07869); test: ATG_PPARa_TRANS: Attagene TRANS-FACTORIAL HepG2 Assay for human Peroxisome Proliferator-activated Receptor alpha (PPARa) (AID 2283001; active means hit-call score of the fitted dose curve at least 0.9, where 1 is the maximum;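 on AC50: potency for gain of reporter signal over DMSO so agonist or activator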)
How it was run: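 HepG2 cells transiently transfected with multiplexed GAL4-UAS reporters driven by exogenous chimeric NR-Gal4 proteins; reporter mRNA measured after 24 h dosing. Read-out by RT-PCR, 6-FAM labelling, HpaI digestion and capillary electrophoresis; gain of signal versus DMSO.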

[9] = molecular target: human Retinoic Acid Receptor beta (RARb), RARB (gene 5915) (UniProt P10826); test: ATG_RARb_TRANS: Attagene TRANS-FACTORIAL HepG2 Assay for human Retinoic Acid Receptor beta (AID 2283004; active means hit-call score of the fitted dose curve at least 0.9, where 1 is the maximum)
How it was run: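 HepG2, transient MRTU transfection, NR–Gal4 chimera, 24 h treatment; RT-PCR plus CE fluorescence detection of reporter mRNA; gain of signal vs DMSO.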

[10] = molecular target: Retinoic acid receptor alpha (Homo sapiens) (UniProt P10276); test: ATG_RARa_TRANS: Attagene TRANS-FACTORIAL HepG2 Assay for human Retinoic Acid Receptor alpha (RARa) (AID 2283005; active means hit-call score of the fitted dose curve at least 0.9, where 1 is the maximum)
How it was run: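 HepG2 transiently transfected with multiplex GAL4-UAS reporter units including a human RARa–GAL4 chimera; 24 h compound exposure. Reporter mRNA quantified by RT-PCR, 6-FAM labeling and capillary electrophoresis; gain of signal versus DMSO.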

[11] = molecular target: Peroxisome proliferator-activated receptor gamma (Homo sapiens) (UniProt P37231); test: ATG_PPARg_TRANS: Attagene TRANS-FACTORIAL HepG2 Assay for human Peroxisome Proliferator-activated Receptor-gamma (PPARg) (AID 2283007; active means hit-call score of the fitted dose curve at least 0.9, where 1 is the maximum)
How it was run: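 HepG2 cells transiently transfected with multiplexed GAL4-UAS reporter units and exogenous chimeric NR-Gal4 proteins; reporter mRNA quantified after 24 h compound exposure by RT-PCR, fluorescent labelling, HpaI digestion and capillary electrophoresis; gain-of-signal fitted versus DMSO baseline.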

[12] = molecular target: Nuclear receptor subfamily 1 group I member 2 (Homo sapiens) (UniProt O75469); test: ATG_PXR_TRANS: Attagene TRANS-FACTORIAL HepG2 Assay for human Pregnane X Receptor (PXR) (AID 2283008; active means hit-call score of the fitted dose curve at least 0.9, where 1 is the maximum)
How it was run: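 Fluorescence intensity of FAM-labelled, HpaI-digested reporter amplicons, separated by capillary electrophoresis, quantifies induction. HepG2 cells with PXR-Gal4 trans-reporter system were exposed 24 h; DMSO defines baseline.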

[13] = molecular target: human Retinoic Acid Receptor gamma (RARg), RARG (gene 5916) (UniProt P13631); test: ATG_RARg_TRANS: Attagene TRANS-FACTORIAL HepG2 Assay for human Retinoic Acid Receptor gamma (RARg) (AID 2283009; active means hit-call score of the fitted dose curve at least 0.9, where 1 is the maximum)
How it was run: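 Transient transfection of HepG2 with multi-reporter constructs, then 24 h chemical treatment. Total RNA isolated, reverse-transcribed, PCR-amplified, fluorescently labelled and resolved by capillary electrophoresis; activity scored as mRNA induction versus DMSO.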

[14] = molecular target: human Peroxisome Proliferator-activated Receptor delta (PPARd), PPARD (gene 5467) (UniProt Q03181); test: ATG_PPARd_TRANS: Attagene TRANS-FACTORIAL HepG2 Assay for human Peroxisome Proliferator-activated Receptor delta (PPARd) (AID 2283002; active means hit-call score of the fitted dose curve at least 0.9, where 1 is the maximum)
How it was run: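 Fluorescence from capillary electrophoresis of labelled RT-PCR reporter fragments gives the signal; DMSO sets baseline. Cells: HepG2 transiently carrying GAL4-UAS reporter units plus chimeric nuclear receptor-Gal4 proteins, exposed to chemicals for 24 h.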

Measured: AC50

Sequence of Peroxisome proliferator-activated receptor gamma (Homo sapiens) (P37231 whole entry, looked up, the tested form may be a part): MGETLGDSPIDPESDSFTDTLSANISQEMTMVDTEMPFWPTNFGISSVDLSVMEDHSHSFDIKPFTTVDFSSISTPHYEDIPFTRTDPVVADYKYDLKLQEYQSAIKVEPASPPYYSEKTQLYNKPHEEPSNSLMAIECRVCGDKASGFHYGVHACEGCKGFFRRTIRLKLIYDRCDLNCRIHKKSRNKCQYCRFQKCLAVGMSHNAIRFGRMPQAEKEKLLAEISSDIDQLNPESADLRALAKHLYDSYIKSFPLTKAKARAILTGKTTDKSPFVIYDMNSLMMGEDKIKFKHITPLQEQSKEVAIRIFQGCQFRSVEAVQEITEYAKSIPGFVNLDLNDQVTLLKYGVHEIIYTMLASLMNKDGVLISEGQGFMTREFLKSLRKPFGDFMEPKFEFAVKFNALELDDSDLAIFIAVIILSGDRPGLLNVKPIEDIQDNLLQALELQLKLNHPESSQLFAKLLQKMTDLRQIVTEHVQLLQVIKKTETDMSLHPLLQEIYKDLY
Sequence of human Peroxisome Proliferator-activated Receptor alpha (PPARa), PPARA (gene 5465) (Q07869 whole entry, looked up, the tested form may be a part): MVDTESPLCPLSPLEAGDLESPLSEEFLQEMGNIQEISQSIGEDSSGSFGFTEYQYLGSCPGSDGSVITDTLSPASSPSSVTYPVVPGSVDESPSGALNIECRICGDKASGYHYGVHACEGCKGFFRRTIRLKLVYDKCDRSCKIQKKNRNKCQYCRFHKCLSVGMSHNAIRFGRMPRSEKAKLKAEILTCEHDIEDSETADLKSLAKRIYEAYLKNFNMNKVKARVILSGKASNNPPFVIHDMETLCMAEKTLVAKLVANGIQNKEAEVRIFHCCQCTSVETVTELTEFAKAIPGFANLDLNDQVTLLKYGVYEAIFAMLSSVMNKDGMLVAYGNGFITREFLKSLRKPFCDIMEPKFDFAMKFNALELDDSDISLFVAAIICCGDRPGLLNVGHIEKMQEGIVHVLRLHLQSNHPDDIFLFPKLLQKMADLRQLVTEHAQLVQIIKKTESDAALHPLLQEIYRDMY
Sequence of human Peroxisome Proliferator-activated Receptor delta (PPARd), PPARD (gene 5467) (Q03181 whole entry, looked up, the tested form may be a part): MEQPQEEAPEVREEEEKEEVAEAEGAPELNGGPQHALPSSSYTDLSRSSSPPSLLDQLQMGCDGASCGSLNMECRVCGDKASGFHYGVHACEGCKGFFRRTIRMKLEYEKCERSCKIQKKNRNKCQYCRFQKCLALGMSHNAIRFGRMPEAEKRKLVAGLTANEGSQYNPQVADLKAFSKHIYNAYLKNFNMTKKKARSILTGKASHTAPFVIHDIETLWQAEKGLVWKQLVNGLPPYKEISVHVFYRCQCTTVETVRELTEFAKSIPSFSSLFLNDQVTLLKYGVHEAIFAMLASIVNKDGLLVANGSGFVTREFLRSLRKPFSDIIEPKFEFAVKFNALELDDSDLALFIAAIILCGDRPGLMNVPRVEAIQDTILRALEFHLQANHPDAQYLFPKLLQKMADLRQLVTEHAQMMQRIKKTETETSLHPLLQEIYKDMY
Sequence of Cellular tumor antigen p53 (Homo sapiens) (P04637 whole entry, looked up): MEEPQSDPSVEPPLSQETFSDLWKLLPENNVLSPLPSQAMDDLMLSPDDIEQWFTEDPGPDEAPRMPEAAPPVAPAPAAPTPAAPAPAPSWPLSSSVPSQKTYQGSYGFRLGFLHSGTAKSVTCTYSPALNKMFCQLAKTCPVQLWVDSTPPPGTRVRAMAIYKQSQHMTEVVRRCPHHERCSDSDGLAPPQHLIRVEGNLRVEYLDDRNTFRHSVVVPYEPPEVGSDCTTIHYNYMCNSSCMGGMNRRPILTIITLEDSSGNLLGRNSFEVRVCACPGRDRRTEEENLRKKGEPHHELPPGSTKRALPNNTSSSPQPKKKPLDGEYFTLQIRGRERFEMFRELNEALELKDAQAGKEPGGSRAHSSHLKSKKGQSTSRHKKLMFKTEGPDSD
Sequence of Nuclear respiratory factor 1 (Homo sapiens) (Q16656 whole entry, looked up): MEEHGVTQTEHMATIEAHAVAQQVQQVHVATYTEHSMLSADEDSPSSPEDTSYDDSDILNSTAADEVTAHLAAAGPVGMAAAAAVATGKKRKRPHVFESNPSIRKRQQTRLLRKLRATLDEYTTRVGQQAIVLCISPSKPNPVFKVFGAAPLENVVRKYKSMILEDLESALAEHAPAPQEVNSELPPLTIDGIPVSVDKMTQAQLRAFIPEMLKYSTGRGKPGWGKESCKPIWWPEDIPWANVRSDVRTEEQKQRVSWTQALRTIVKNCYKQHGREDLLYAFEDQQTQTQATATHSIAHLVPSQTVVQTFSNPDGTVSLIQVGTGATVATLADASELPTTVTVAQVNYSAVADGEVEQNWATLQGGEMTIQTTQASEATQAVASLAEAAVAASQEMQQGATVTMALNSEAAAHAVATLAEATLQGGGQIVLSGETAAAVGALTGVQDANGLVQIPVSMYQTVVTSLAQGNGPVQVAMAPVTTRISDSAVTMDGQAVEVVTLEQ
Sequence of human Retinoic Acid Receptor gamma (RARg), RARG (gene 5916) (P13631 whole entry, looked up): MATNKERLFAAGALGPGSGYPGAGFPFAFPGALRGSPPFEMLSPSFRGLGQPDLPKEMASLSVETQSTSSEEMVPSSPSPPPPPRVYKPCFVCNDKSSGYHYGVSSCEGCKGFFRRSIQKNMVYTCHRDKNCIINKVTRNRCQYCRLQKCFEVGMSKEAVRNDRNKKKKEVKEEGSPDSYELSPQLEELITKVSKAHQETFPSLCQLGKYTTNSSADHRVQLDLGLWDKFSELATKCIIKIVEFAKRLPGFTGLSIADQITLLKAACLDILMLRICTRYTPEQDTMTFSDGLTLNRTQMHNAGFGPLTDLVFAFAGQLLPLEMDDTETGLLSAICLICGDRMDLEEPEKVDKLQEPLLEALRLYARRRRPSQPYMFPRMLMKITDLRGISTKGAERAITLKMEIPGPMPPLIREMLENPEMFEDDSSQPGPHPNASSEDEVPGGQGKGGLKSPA
Sequence of Myc proto-oncogene protein (Homo sapiens) (P01106 whole entry, looked up, the tested form may be a part): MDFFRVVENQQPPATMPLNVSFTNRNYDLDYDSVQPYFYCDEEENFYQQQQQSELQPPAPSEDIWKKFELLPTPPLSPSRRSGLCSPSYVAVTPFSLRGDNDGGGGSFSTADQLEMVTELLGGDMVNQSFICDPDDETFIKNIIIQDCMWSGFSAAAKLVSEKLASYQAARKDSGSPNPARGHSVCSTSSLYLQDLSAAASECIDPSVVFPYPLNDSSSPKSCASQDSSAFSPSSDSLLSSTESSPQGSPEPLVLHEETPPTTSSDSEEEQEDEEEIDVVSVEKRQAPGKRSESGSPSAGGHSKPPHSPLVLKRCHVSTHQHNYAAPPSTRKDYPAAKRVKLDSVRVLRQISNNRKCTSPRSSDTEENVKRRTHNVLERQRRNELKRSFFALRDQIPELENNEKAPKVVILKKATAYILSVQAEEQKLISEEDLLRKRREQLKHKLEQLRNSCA
Sequence of human Retinoic Acid Receptor beta (RARb), RARB (gene 5915) (P10826 whole entry, looked up, the tested form may be a part): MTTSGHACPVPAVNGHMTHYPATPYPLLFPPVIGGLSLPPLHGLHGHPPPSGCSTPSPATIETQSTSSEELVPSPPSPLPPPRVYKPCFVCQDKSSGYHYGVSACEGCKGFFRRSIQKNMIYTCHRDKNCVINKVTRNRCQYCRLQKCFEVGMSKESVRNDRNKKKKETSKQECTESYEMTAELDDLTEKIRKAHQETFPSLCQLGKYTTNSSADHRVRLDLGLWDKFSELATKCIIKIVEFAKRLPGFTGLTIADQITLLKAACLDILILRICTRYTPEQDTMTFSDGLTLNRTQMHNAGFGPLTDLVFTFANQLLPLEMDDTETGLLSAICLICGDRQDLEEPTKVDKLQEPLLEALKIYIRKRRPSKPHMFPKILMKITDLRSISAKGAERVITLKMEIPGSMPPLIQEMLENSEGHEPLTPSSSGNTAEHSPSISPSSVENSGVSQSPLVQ
Sequence of Nuclear receptor subfamily 1 group I member 2 (Homo sapiens) (O75469 whole entry, looked up, the tested form may be a part): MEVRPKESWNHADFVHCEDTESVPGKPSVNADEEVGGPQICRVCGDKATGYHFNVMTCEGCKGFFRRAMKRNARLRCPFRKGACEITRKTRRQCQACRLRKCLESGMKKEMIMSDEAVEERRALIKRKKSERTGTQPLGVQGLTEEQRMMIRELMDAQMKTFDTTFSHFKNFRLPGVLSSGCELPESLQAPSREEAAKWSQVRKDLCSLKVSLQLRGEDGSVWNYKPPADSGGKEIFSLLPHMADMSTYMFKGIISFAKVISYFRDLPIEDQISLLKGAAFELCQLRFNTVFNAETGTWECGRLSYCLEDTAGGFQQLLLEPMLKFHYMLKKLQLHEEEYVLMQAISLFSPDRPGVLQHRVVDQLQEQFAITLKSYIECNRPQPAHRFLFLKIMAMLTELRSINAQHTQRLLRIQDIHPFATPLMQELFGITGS
Sequence of Retinoic acid receptor alpha (Homo sapiens) (P10276 whole entry, looked up, the tested form may be a part): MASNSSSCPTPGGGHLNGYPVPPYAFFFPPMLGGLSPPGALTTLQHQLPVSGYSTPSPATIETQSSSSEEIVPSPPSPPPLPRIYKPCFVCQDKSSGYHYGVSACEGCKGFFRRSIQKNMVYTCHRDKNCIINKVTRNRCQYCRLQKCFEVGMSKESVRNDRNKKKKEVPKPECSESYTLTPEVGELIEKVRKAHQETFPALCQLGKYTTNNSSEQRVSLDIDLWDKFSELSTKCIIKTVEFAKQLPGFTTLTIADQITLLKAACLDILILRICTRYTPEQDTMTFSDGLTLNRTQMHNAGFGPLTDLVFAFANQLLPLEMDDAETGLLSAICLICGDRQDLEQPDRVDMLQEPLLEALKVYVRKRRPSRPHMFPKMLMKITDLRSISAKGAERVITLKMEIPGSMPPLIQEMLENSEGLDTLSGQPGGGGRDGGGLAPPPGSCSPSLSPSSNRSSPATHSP

CCn1c2ccccc2c2ccccc21
active: [2] 152 µM | [5] 157 µM | [6] 100 µM | [12] 10.3 µM
not listed: [14]
inactive: all other assays above

F[Si-2](F)(F)(F)(F)F
not listed: [10] | [11] | [13]
inactive: all other assays above

CCC(Cc1c(I)cc(I)c(N)c1I)C(=O)O (centres undefined)
active: [3] 148 µM | [5] 47 µM | [8] 35.9 µM | [11] 29.5 µM
inactive: [1] | [2] | [4] | [6] | [7] | [12]

CCCCCCCCCCCCC[N+](C)(C)Cc1ccccc1
active: [5] 4.37 µM
not listed: [13] | [14]
inactive: all other assays above

COCCC(=O)OC
not listed: [9] | [10] | [13] | [14]
inactive: all other assays above

CC1CCCCC1
not listed: [9] | [14]
inactive: all other assays above

CCCCCCCC/C=C\CCCCCCCC(=O)OCC(O)CO (centres undefined)
active: [5] 68.4 µM | [8] 27.7 µM | [11] 27.3 µM
not listed: [9] | [10] | [13] | [14]
inactive: all other assays above

CC(C)OC(=O)COc1ccc(Cl)cc1Cl
not listed: [9] | [10] | [14]
inactive: all other assays above

CCCCCCCCn1sc(Cl)c(Cl)c1=O
active: [5] 6.58 µM | [7] 11.1 µM | [11] 11.1 µM
not listed: [9] | [10] | [13]
inactive: all other assays above

CCC(=O)OC(C)c1ccccc1 (centres undefined)
not listed: [9] | [12] | [14]
inactive: all other assays above

CC(C)(C)C(=O)C1C(=O)c2ccccc2C1=O
active: [5] 31.5 µM | [6] 63.1 µM | [11] 28 µM | [12] 22.4 µM
not listed: [14]
inactive: all other assays above

CSc1ccc(Cl)cc1
not listed: [9] | [10] | [11] | [13]
inactive: all other assays above

CC1=CCC(=O)O1
not listed: [12] | [13] | [14]
inactive: all other assays above

CCCCOC(=O)C(C)O (centres undefined)
not listed: [10] | [12]
inactive: all other assays above

O=C1c2ccccc2C(=O)c2c(Cl)cccc21
active: [4] 4.35 µM | [12] 2.73 µM
not listed: [9] | [14]
inactive: all other assays above

CCCCCCCCCCCC(=O)Cl
active: [4] 123 µM | [5] 74.5 µM | [14] 125 µM | [11] 72.9 µM
not listed: [9] | [10]
inactive: all other assays above

CCCCCCCC/C=C\CCCCCCCC(=O)N(C)CC(=O)O
active: [8] 2.02 µM | [11] 5.36 µM
not listed: [14]
inactive: all other assays above
